According to PubChem BioAssay (NCI):
About 83,000 compounds went through this panel and 20% of them were active in at least one assay; those are over-represented in the sample as a whole.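 The test compound was applied at a single concentration to cells in 96-well plates for 48 hours, and percent growth was recorded.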 Calls of active or inactive are those of the source. The calls were made as follows: active = growth percent below 10; inactive = the rest.

Legend:
Experiment in all cases: NCI-60 one-dose screen, 48 h (100 = growth as untreated, 0 = no growth, -100 = all killed)
Settings in all cases: 10 µM unless noted
NCI/ADR-RES ovarian = test system: NCI/ADR-RES ovarian
BT-549 breast = test system: BT-549 breast
MDA-MB-435 melanoma = test system: MDA-MB-435 melanoma
SW-620 colon = test system: SW-620 colon
MCF7 breast = test system: MCF7 breast
HCT-116 colon = test system: HCT-116 colon
HCC-2998 colon = test system: HCC-2998 colon
KM12 colon = test system: KM12 colon
T-47D breast = test system: T-47D breast

Measured: growth

CC(C)=CCC/C(C)=C/C=N\N=C(/N)N[N+](=O)[O-]
inactive: NCI/ADR-RES ovarian 102% | BT-549 breast 92.8% | MDA-MB-435 melanoma 94% | SW-620 colon 106% | MCF7 breast 81.1% | HCT-116 colon 91.1% | HCC-2998 colon 108% | KM12 colon 95.7%

CC(=O)OC1C(OC/C2=C/C3[C@@H](C(C)C)CC=C(C)[C@@H]3CC(OC(=O)/C=C/c3cn(C)cn3)[C@]3(C)C=C[C@@]2(O)O3)OCC(O)C1O (some centres undefined)
active: BT-549 breast -14.3% | MDA-MB-435 melanoma -52.3% | HCT-116 colon 4.11% | HCC-2998 colon -44.1%
inactive: NCI/ADR-RES ovarian 80.8% | SW-620 colon 35.8% | MCF7 breast 13.5% | KM12 colon 14.1%

COC(=O)[C@H](C[C@H](Cc1ccccc1)NC(=O)c1csc([C@@H](C[C@H](C(C)C)N(C)C(=O)[C@@H](NC(=O)[C@H]2CCCCN2C)C(C)C)OC(C)=O)n1)NC(=O)OCc1ccccc1
active: NCI/ADR-RES ovarian 8.51% [8.5 µM] | BT-549 breast -34.2% [8.5 µM] | MDA-MB-435 melanoma -33% [8.5 µM] | HCT-116 colon -4.29% [8.5 µM] | KM12 colon 3.13% [8.5 µM]
inactive: SW-620 colon 25.4% [8.5 µM] | MCF7 breast 29.4% [8.5 µM] | HCC-2998 colon 20.4% [8.5 µM]

Cn1cc(-c2csc(-c3cn(CCCCN4CCCCC4)c4ccccc34)n2)c2cccnc21
inactive: BT-549 breast 69.2% | HCC-2998 colon 87.2%
active: NCI/ADR-RES ovarian -17.4% | MDA-MB-435 melanoma -79.6% | SW-620 colon -65.2% | MCF7 breast -65.9% | HCT-116 colon -90.4% | KM12 colon 0.281%

CC1CCCC(C[N+](C)(C)C)C1=O (centres undefined)
inactive: NCI/ADR-RES ovarian 107% | BT-549 breast 125% | MDA-MB-435 melanoma 106% | SW-620 colon 109% | MCF7 breast 103% | HCT-116 colon 109% | HCC-2998 colon 102% | KM12 colon 109%

C[C@]12CCc3sc(NCCc4ccccc4)nc3C1=CC[C@@H]1[C@@H]2CC[C@]2(C)C(=O)CC[C@@H]12
inactive: NCI/ADR-RES ovarian 70.2% | T-47D breast 75.2% | MDA-MB-435 melanoma 58.1% | SW-620 colon 35.3% | MCF7 breast 20.4% | HCT-116 colon 21.2% | HCC-2998 colon 106% | KM12 colon 74.7%

C[C@@H]1O[C@@H](O[C@H]2C[C@@H](O)[C@]3(CO)C4C(CC[C@]3(O)C2)[C@@]2(O)CC[C@H](C3=CC(=O)OC3)[C@@]2(C)C[C@H]4O)[C@H](O)[C@H](O)[C@H]1O (some centres undefined)
active: NCI/ADR-RES ovarian -61.5% | T-47D breast -34.9% | MDA-MB-435 melanoma -80.5% | SW-620 colon -76.9% | MCF7 breast -48.1% | HCT-116 colon -94.5% | HCC-2998 colon -89.4% | KM12 colon -89.1%

CN1C(=O)C23CC4(C56CC78SSC(CO)(C(=O)N7C5Nc5ccccc56)N(C)C8=O)c5ccccc5NC4N2C(=O)C1(CO)SS3 (centres undefined)
active: NCI/ADR-RES ovarian -23.4% | BT-549 breast -99.1% | MDA-MB-435 melanoma -87% | SW-620 colon -78.5% | MCF7 breast -68.1% | HCT-116 colon -78.5% | HCC-2998 colon -94.2%

O[C@H](CN1CC1)[C@@H](O)CN1CC1
inactive: NCI/ADR-RES ovarian 56.3% | T-47D breast 48% | MDA-MB-435 melanoma 78.3% | SW-620 colon 64.4% | MCF7 breast 41.7% | HCT-116 colon 66.3% | HCC-2998 colon 97% | KM12 colon 91.5%

O=[N+]([O-])c1ccc([Se]C2CCCCC2Cl)c([N+](=O)[O-])c1 (centres undefined)
inactive: NCI/ADR-RES ovarian 79% | BT-549 breast 60.8% | MDA-MB-435 melanoma 55.3% | SW-620 colon 106% | MCF7 breast 91.4% | HCT-116 colon 46.6% | HCC-2998 colon 98.8%

[Cl][Hg][n]1c(-c2ccco2)nc2ccccc21
inactive: NCI/ADR-RES ovarian 98.6% | BT-549 breast 99.2% | MDA-MB-435 melanoma 95.7% | SW-620 colon 80.9% | MCF7 breast 74.9% | HCT-116 colon 99.7% | HCC-2998 colon 116% | KM12 colon 97.8%

Fc1ccc(C2=CCNCC2)cc1
inactive: NCI/ADR-RES ovarian 78.6% | T-47D breast 99.2% | MDA-MB-435 melanoma 102% | SW-620 colon 104% | MCF7 breast 93.9% | HCT-116 colon 109% | KM12 colon 109%

C[Se]C(=O)c1ccccc1OC(C)=O
inactive: NCI/ADR-RES ovarian 35% | BT-549 breast 27.9% | MDA-MB-435 melanoma 46.4% | SW-620 colon 79.6% | MCF7 breast 53.3% | HCT-116 colon 19.6% | HCC-2998 colon 95.5%

Cc1c(O)c(CN(CCCl)CCCl)cc(CN(CCCl)CCCl)c1O
inactive: NCI/ADR-RES ovarian 103% | BT-549 breast 99.1% | MDA-MB-435 melanoma 96.8% | SW-620 colon 67.9% | MCF7 breast 67.5% | HCT-116 colon 84% | HCC-2998 colon 90.6% | KM12 colon 103%

CC[C@H](C)[C@H](NC(=O)[C@H]1CCCCN1C)C(=O)N(C)[C@H](C[C@@H](O)c1nc(C(=O)N[C@@H](Cc2ccccc2)C[C@H](C)C(=O)O)cs1)C(C)C
inactive: NCI/ADR-RES ovarian 109% | BT-549 breast 88.5% | MDA-MB-435 melanoma 18.9% | SW-620 colon 58.6% | MCF7 breast 29.9% | HCT-116 colon 77.7% | HCC-2998 colon 99.9% | KM12 colon 72.7%

CCCCCCC(=O)NC1=C(N2CC2)C(=O)C(NC(=O)CCCCCC)=C(N2CC2)C1=O
inactive: NCI/ADR-RES ovarian 60.1% | BT-549 breast 28% | MDA-MB-435 melanoma 13.4% | SW-620 colon 56.9% | MCF7 breast 19.1% | HCC-2998 colon 53.9% | KM12 colon 48.8%
active: HCT-116 colon -14.1%

C[C@@]12CC[C@@H](O)C[C@@H]1CC[C@H]1[C@H]2CC[C@@]2(C)[C@H](c3ccc(=O)oc3)CC[C@@]12O
active: NCI/ADR-RES ovarian -39.6% | BT-549 breast -84.2% | MDA-MB-435 melanoma -81.9% | SW-620 colon -68.3% | MCF7 breast -27% | HCT-116 colon -76% | HCC-2998 colon -50.7% | KM12 colon -87.6%

Nc1ccc(-c2nc3cc(F)ccc3[se]2)cc1F
active: MCF7 breast 5.06%
inactive: NCI/ADR-RES ovarian 91.5% | BT-549 breast 67.8% | MDA-MB-435 melanoma 97.7% | SW-620 colon 97.2% | HCT-116 colon 58.9% | HCC-2998 colon 30.9% | KM12 colon 54%

ClC1=C(Cl)C(Cl)(C2(Cl)C(Cl)=C(Cl)C(Cl)=C2Cl)C(Cl)=C1Cl
inactive: HCC-2998 colon 52.1% | KM12 colon 84.5%
active: NCI/ADR-RES ovarian 4.66% | BT-549 breast -12.3% | MDA-MB-435 melanoma -50.9% | SW-620 colon -52.8% | MCF7 breast -40.9% | HCT-116 colon -73.4%

CC[C@H](C)[C@H](NC(=O)c1nccn1C)C(=O)N(C)[C@H](C[C@@H](OC(C)=O)c1nc(C(=O)N[C@@H](Cc2ccccc2)C[C@H](C)C(=O)OC)cs1)C(C)C
inactive: NCI/ADR-RES ovarian 16.5% | SW-620 colon 26.1% | MCF7 breast 17.5% | HCC-2998 colon 31.5% | KM12 colon 11.1%
active: BT-549 breast 0.0991% | MDA-MB-435 melanoma -48% | HCT-116 colon 3.27%

Cn1cc(-c2csc(-c3cn(CCN4CCOCC4)c4ccccc34)n2)c2cccnc21
inactive: NCI/ADR-RES ovarian 31.4% | BT-549 breast 45.1% | MDA-MB-435 melanoma 65.1% | SW-620 colon 83.1% | MCF7 breast 30.7% | HCT-116 colon 72.9% | HCC-2998 colon 99.2% | KM12 colon 56.5%

O=C(N/N=C\c1ccc(N(CCCl)CCCl)cc1)c1cccc([N+](=O)[O-])c1
inactive: NCI/ADR-RES ovarian 88.1% | BT-549 breast 96% | MDA-MB-435 melanoma 105% | SW-620 colon 100% | MCF7 breast 79.9% | HCT-116 colon 97% | HCC-2998 colon 101% | KM12 colon 93.6%

O=C1C=C2C(=CCOC2O)O1 (centres undefined)
inactive: T-47D breast 13.7% | MCF7 breast 13.3% | HCC-2998 colon 93.3% | KM12 colon 20.5%
active: NCI/ADR-RES ovarian 0.601% | MDA-MB-435 melanoma 5.62% | SW-620 colon -47.3% | HCT-116 colon -69.5%

O=Cc1cn(Cc2ccc(Cl)cc2)c2ccccc12
inactive: NCI/ADR-RES ovarian 90.6% | BT-549 breast 92.7% | MDA-MB-435 melanoma 104% | SW-620 colon 68.1% | MCF7 breast 55.5% | HCT-116 colon 63.2% | HCC-2998 colon 98% | KM12 colon 109%

CCCCCCCC[N+](C)(CCCCCCCC)CCCCCCCC
active: NCI/ADR-RES ovarian -100% | T-47D breast -73.4% | MDA-MB-435 melanoma -90.8% | SW-620 colon -100% | MCF7 breast -100% | HCT-116 colon -100% | HCC-2998 colon -98% | KM12 colon -100%

CCOP(=O)(Nc1ccc2c(c1)/C(=N/NC(N)=S)c1ccccc1-2)OCC
inactive: NCI/ADR-RES ovarian 100% | BT-549 breast 101% | MDA-MB-435 melanoma 107% | SW-620 colon 115% | MCF7 breast 69.6% | HCT-116 colon 103% | HCC-2998 colon 119% | KM12 colon 88.9%

O=C(CC1(O)C(=O)N(Cc2ccccc2)c2ccc(Cl)cc21)c1ccc(C(=O)NCC2CCC3(CC2)OOC2(CCCCC2)OO3)cc1 (centres undefined)
active: NCI/ADR-RES ovarian -42.7% | MDA-MB-435 melanoma -67.8% | SW-620 colon -56.5% | HCT-116 colon 3.72% | KM12 colon -67.3%
inactive: BT-549 breast 11.8% | MCF7 breast 17.4% | HCC-2998 colon 67.6%

Clc1cccc(NCOOC2(OOCNc3cccc(Cl)c3)CCCCC2)c1
inactive: NCI/ADR-RES ovarian 36.8% | BT-549 breast 78% | MDA-MB-435 melanoma 78.7% | SW-620 colon 98.8% | MCF7 breast 65.3% | HCT-116 colon 61.2% | HCC-2998 colon 95.4% | KM12 colon 51.4%

Clc1ccc2nnnn2n1
active: MDA-MB-435 melanoma -1.91% | HCT-116 colon -15.9% | KM12 colon -38%
inactive: NCI/ADR-RES ovarian 59.2% | BT-549 breast 29.1% | SW-620 colon 24.5% | MCF7 breast 19.2% | HCC-2998 colon 107%

CC12CCC3C(C=CC4=C(N)C(=O)CCC43C)C1CCC2=O (centres undefined)
inactive: NCI/ADR-RES ovarian 68.7% | BT-549 breast 82.6% | MDA-MB-435 melanoma 113% | SW-620 colon 15.4% | HCC-2998 colon 96% | KM12 colon 39.5%
active: MCF7 breast -16% | HCT-116 colon 6.15%

CCCCCCCCOC(=O)CCN1CC1
inactive: T-47D breast 108% | BT-549 breast 107% | MDA-MB-435 melanoma 105% | SW-620 colon 113% | MCF7 breast 102% | HCT-116 colon 112% | HCC-2998 colon 110% | KM12 colon 109%
